Screening data: PubChem, National Center for Advancing Translational Sciences (NCATS)
ELG1 repair inh = qHTS screen for small molecules that inhibit ELG1-dependent DNA repair in human embryonic kidney (HEK293T) cells expressing luciferase-tagged ELG1. AID 504467, 2011. Potency, µM (doses to about 46.1 µM), actives largely listed as inhibitors. HEK293T ELG1-luciferase reporter, luminescence, 16 h; DNA damage induced by 5-fluorouridine. hit rate 2.3% among 330,000; note: nearly all actives have a fitted effect of over 55% in size
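Step one: seed 2,000 cells per well. Step two: pin-transfer compound or DMSO alongside 5-fluorouridine. Step three: incubate 16 hr, 37 °C, 5% CO2. Step four: add ONE-Glo, wait 30 min, read luminescence.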
MCF10A rereplic = A quantitative high throughput screen for small molecules that induce DNA re-replication in MCF 10a normal breast cells. MCF 10A DNA re-replication, Hoechst nuclear intensity, 48 h. Potency, µM (top dose mostly 46.1 µM), usual class: activators. hit rate 2.9% among 350,000; note: nearly all actives have a fitted effect of over 50% in size
KB-3-1 tox = qHTS assay for MDR1-selective chemotherapeutics: Primary screen using the parental adenocarcinoma cell KB-3-1; KB-3-1 viability, CellTiter-Glo ATP luminescence, 72 h; Potency, µM (series often up to 46.1 µM), actives largely listed as cytotoxic; hit rate 1.4% among 400,000; AID 1347075, 2019; note: nearly all actives have a fitted effect of over 60% in size
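Here the drug-naive KB-3-1 line serves as comparator for MDR sub-line selectivity; cells received compound titrations, 72 h at 37 °C, then CellTiter-Glo readout.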
KB-V1 cytotox = qHTS assay for MDR1-selective chemotherapeutics: Primary screen using the drug-selected MDR subline cells KB-V1; KB-V1 MDR cells viability, CellTiter-Glo, 72 h; Potency, µM (highest dose often 46.1 µM), hits mostly cytotoxic; hit rate 3.4% among 400,000; AID 1347076, 2019; note: nearly all actives have a fitted effect of over 60% in size
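qHTS viability screen in drug-selected KB-V1 MDR cells: 72 h compound treatment at 37 degrees C, ATP luminescence end point.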
SW480 rerep = A quantitative high throughput screen for small molecules that induce DNA re-replication in SW480 colon adenocarcinoma cells. Potency, µM (top dose mostly 46.1 µM), actives largely listed as activators. hit rate 1.8% among 340,000. SW480 DNA re-replication, Hoechst DNA content imaging, 48 h; note: nearly all actives have a fitted effect of over 55% in size
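Image-based DNA-content assay: after two days of treatment, nuclei were labelled with the DNA dye Hoechst and imaged, and hits were compounds raising the count of nuclei showing high fluorescence intensity.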
Hits are given with their value. This is a sample that favours compounds with a hit; in the whole collection about 8.2% have one here. Calls come from the whole dose curve; as a rule, active = well fitted curve in the direction sought with a large enough effect; inconclusive = small, poorly fitted or top-dose-only effect, or another doubt; inactive = no such curve, though single readings can be large; an effect the other way counts as inactive or inconclusive.

How did O=C1N=c2ccccc2=C1c1c(O)n(-c2cccc(F)c2)[nH]c1=O do in these assays?
ELG1 repair inh: inactive; MCF10A rereplic: inconclusive; KB-3-1 tox: inactive; KB-V1 cytotox: inactive; SW480 rerep: inactive

What do the screens show for `C[C@@H]1CN([C@H](C)CO)C(=O)CCCn2nncc2CO[C@@H]1CN(C)C(=O)CCC(F)(F)F`?
KB-3-1 tox: 1.6µM; KB-V1 cytotox: inactive

What do the screens show for `Cc1nn(Cc2ccc(Cl)cc2)c(C)c1NC(=O)CSc1nc2c(c(C(F)(F)F)n1)CCc1ccccc1-2`?
ELG1 repair inh: inconclusive; MCF10A rereplic: inconclusive; KB-3-1 tox: inactive; KB-V1 cytotox: 8.2µM; SW480 rerep: inconclusive

What do the screens show for `COc1ccc(C(=O)COC(=O)c2cc(-c3cccs3)nc3ccccc23)cc1`?
KB-3-1 tox: inactive; KB-V1 cytotox: inactive

How did CCOc1ccc(-c2nc(CNC(=O)Nc3ccccc3)c(C)o2)cc1 do in these assays?
KB-3-1 tox: inactive; KB-V1 cytotox: inactive

Results for O=C(C[N+]1(CCc2ccccc2)CCOCC1)c1cccc([N+](=O)[O-])c1 ?
KB-3-1 tox: inactive; KB-V1 cytotox: inactive

How did Cc1cc(C(=O)NNc2ccccc2F)no1 do in these assays?
ELG1 repair inh: 6.51µM; MCF10A rereplic: 9.2µM; KB-3-1 tox: inactive; KB-V1 cytotox: inactive; SW480 rerep: inactive

How did CC(C)NC(=O)COc1ccc(Cl)cc1Cl do in these assays?
ELG1 repair inh: inactive; MCF10A rereplic: inconclusive; KB-3-1 tox: inactive; KB-V1 cytotox: inconclusive; SW480 rerep: 16µM

Results for Cc1ccc(C)c(S(=O)(=O)N2CCCC2CNC(=O)C(=O)NCC2CCCO2)c1 (stereo unspecified) ?
ELG1 repair inh: inactive; MCF10A rereplic: inactive; KB-3-1 tox: inactive; KB-V1 cytotox: inactive; SW480 rerep: 5.8µM

Results for CC1(C(=O)NS(=O)(=O)c2cccc(Cl)c2)CCN1C(=O)Cc1ccc(-c2ccccc2)cc1 (stereo unspecified) ?
KB-3-1 tox: inactive; KB-V1 cytotox: inactive

How did CC(Oc1ccc(Br)cc1)C(=O)Nc1ccncc1 (stereo unspecified) do in these assays?
ELG1 repair inh: 5.2µM; MCF10A rereplic: inactive; KB-3-1 tox: inactive; KB-V1 cytotox: inactive; SW480 rerep: inactive

Results for Nc1c(C(=O)N2CCCC2)sc2nc3c(cc12)CCCCCC3 ?
ELG1 repair inh: inconclusive; MCF10A rereplic: 15µM; KB-3-1 tox: inactive; KB-V1 cytotox: inconclusive; SW480 rerep: inactive

How did CCCCN1C=C(C(=O)OC)C(c2ccccc2C(F)(F)F)C(C(=O)OC)=C1 do in these assays?
ELG1 repair inh: inactive; MCF10A rereplic: 2.9µM; KB-3-1 tox: inactive; KB-V1 cytotox: inactive; SW480 rerep: 9.2µM

Results for O=[N+]([O-])c1ccc(S(=O)(=O)CC(CN2CCCCC2)N2CCCCC2)cc1 (stereo unspecified) ?
ELG1 repair inh: inconclusive; MCF10A rereplic: inactive; KB-3-1 tox: inactive; KB-V1 cytotox: inconclusive; SW480 rerep: inactive

What do the screens show for `Cc1ccc(NC(=O)c2cc(Cl)nc3ccccc23)cc1`?
ELG1 repair inh: inactive; MCF10A rereplic: inactive; KB-3-1 tox: inactive; KB-V1 cytotox: inactive; SW480 rerep: inactive

How did c1ccc(Nc2c(-c3ccco3)nc3ccccn23)cc1 do in these assays?
ELG1 repair inh: inconclusive; MCF10A rereplic: inactive; KB-3-1 tox: inactive; KB-V1 cytotox: inactive; SW480 rerep: inactive

What do the screens show for `CC(=O)N1CCN(c2ccc(NS(=O)(=O)c3ccc4c(c3)CC(=O)N4)cc2)CC1`?
KB-3-1 tox: inconclusive; KB-V1 cytotox: inactive

Results for COC(=O)C1=C(N)Oc2cc(N(C)C)ccc2C1c1ccccc1OC (stereo unspecified) ?
ELG1 repair inh: inactive; MCF10A rereplic: 9.2µM; KB-3-1 tox: inactive; KB-V1 cytotox: inconclusive; SW480 rerep: 12µM

How did CN(C)S(=O)(=O)N1CCN(CC(=O)Nc2cc(Cl)ccc2Cl)CC1 do in these assays?
ELG1 repair inh: inactive; MCF10A rereplic: inactive; KB-3-1 tox: inactive; KB-V1 cytotox: 18µM; SW480 rerep: inactive

Results for CCCOc1ccc2oc(=O)c3c(c2c1)CCCN3C(=O)CN1CCCC(C(=O)OCC)C1 (stereo unspecified) ?
ELG1 repair inh: inactive; MCF10A rereplic: inactive; KB-3-1 tox: inactive; KB-V1 cytotox: 11.6µM; SW480 rerep: inactive

Results for Cc1ccc(S(=O)(=O)N2CCOCC2)cc1NC(=O)CSCc1c(C)noc1C ?
ELG1 repair inh: inactive; MCF10A rereplic: inactive; KB-3-1 tox: inactive; KB-V1 cytotox: inactive; SW480 rerep: inactive
